High-throughput results deposited in PubChem by several laboratories.
Sampled rows, rich in hits. Any-hit rate of the full collection: about 3.1%.
HSP90 inh: HSP90 refolding inhibition in rabbit reticulocyte lysate | luciferase refolding luminescence, 3 h | inhibition, % at 5.6 µM | hit rate 0.91% among 290,000 | AID 1789;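 active means inhibition above the screen-wide mean plus 3 SD, computed separately per campaign, cut at about 16% in these data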;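 further: 0% = DMSO wells and 100% = 60 µM geldanamycin wells; inhibitors lower the luminescence because luciferase stays unfolded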
HIF activator: HIF pathway transcriptional activation | U2OS HRE-luciferase reporter, luminescence; normalized: DMSO 0%, desferrioxamine 100% | activation, % at 7.5 µM (by protocol) | hit rate 0.32% among 300,000 | AID 1910;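 active means mean activation of at least 10% of the iron chelator positive control signal, with at least half of replicates also reaching 10%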
ARNT TACC3 PPI: ARNT/TACC3 interaction disruption | Q9Y6A5 | AlphaScreen His-ARNT PAS-B/GST-TACC3 binding, luminescence; TACC3 fragment carries E629A point mutation | inhibition, % at 9.99 µM | hit rate 0.66% among 390,000 | AID 623870;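 active means mean inhibition of replicates at least 50% and at least half of replicates each reaching 50%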;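 further: 0% = complete ARNT plus TACC3 wells and 100% = ARNT alone without TACC3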
HSF-1 act: increases HSF-1 driven luciferase reporter signal; NIH3T3-HGL HSF-1 luciferase reporter, MG132, 8 h; 100% = twice DMSO control signal; activation, % at 9 µM; hit rate 1.7% among 300,000; AID 504408;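 active means mean replicate activation of at least 50% with a set share of replicates each reaching 50%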;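 further: 0% = median of the neutral control wells and 100% = twice that signal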
HSF1 inhib: HSF1 inhibition. hit rate 0.77% among 300,000. activity change, negative = inhibition, % at 7.5 µM (by protocol). NIH3T3-HGL HSE-luciferase, MG132-induced, luminescence 8 h; active compounds read low. AID 2098;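 active means more than half of replicate wells show activity change below -50%, luminescence cut by over half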;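 further: luciferase reports HSF-1 transcriptional activity via heat shock element; 0% = median of DMSO wells and -100% = zero luminescence signal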
* hit, by the source's call; nt = no result given; + = active, no number; ! = not active in a repeat.

SMILES | HSP90 inh | HIF activator | ARNT TACC3 PPI | HSF-1 act | HSF1 inhib
O=C(C[C@@H]1CC[C@H]2[C@@H](COC[C@H](O)CN2CCC(F)(F)F)O1)NCc1ccc(Oc2ccccc2)cc1 | nt | nt | 3 | nt | nt
O=C(O)c1cc(NC(=O)c2ccc([N+](=O)[O-])cc2)cc(NC(=O)c2ccc([N+](=O)[O-])cc2)c1 | -6 | -4 | 1 | 2 | 1
COc1ccccc1NC(=O)CN1CCN(CC(=O)Nc2ccccc2Cl)CC1 | -4 | -4 | -18 | 243* | 157
CCOC(=O)c1c(NC(=O)Cn2cnc([N+](=O)[O-])n2)sc2c1CCCC2 | -6 | 0 | 9 | 10 | 3
O=C(NCc1ccccn1)Nc1cccc(Cl)c1 | -2 | nt | 16 | 56* | 29
Cc1ccccc1OCC(=O)Nc1ccc(S(=O)(=O)Nc2onc(C)c2C)cc1 | -4 | 0 | 1 | 4 | -10
C[C@@H]1CN([C@H](C)CO)C(=O)c2cccc(NC(=O)c3ccc(-c4nccs4)cc3)c2O[C@H]1CN(C)C(=O)Nc1ccccc1 | nt | nt | 19* | nt | nt
COc1ccc(N2CCN(C(=O)Cc3ccc(-n4c(=O)[nH]c5ccccc5c4=O)cc3)CC2)cc1 | -3 | 0 | 6 | -69 | -58*
O=[N+]([O-])c1cccc(-c2nc(NCc3ccccc3)c3ccccc3n2)c1 | 2 | 0 | -4 | 9 | 11
CN1CCC2(CC1)N=C(c1ccc(F)cc1)C(=S)N2C(=O)c1ccc(C(C)(C)C)cc1 | 1 | 191* | 3 | 38 | 15
COc1ccc(Cn2nnnc2CN2CCc3ccccc3C2)cc1 | -3 | 0 | 9 | -69 | -61*
CCN(CC)c1ccc(C=Nc2cccnc2Cl)c(O)c1 | 5 | 0 | + | -7 | -5
CCOC(=O)/C(C#N)=C/c1c(N2CCN(c3ccccc3)CC2)nc2ccccn2c1=O | 5 | -12 | 9 | 93* | 56
Cc1cc(-c2n[nH]c(=S)n2/N=C/C(Cl)=C/c2ccccc2)n[nH]1 | 3 | 6 | -2 | 50 | 13
Cn1ncc2c(O/N=C(\N)c3ccc(C(C)(C)C)cc3)ncnc21 | 2 | -7 | 1 | -93 | -92*
CCCNC(=O)Nc1ccc2c(c1)C(=O)N(C)C[C@H](OC)[C@H](C)CN(C(C)=O)[C@@H](C)CO2 | nt | nt | 0 | nt | nt
Cc1cc(C(=O)N/N=C/c2cc([N+](=O)[O-])ccc2O)c2ccccc2n1 | -2 | 5 | 76* | -29 | -34
O=C(C[C@H]1CC[C@H]2[C@@H](COC[C@@H](O)CN2C(=O)c2ccccc2)O1)N1CCOCC1 | nt | nt | -2 | nt | nt
Cc1ccc2cc3c(N)c(C(=O)N4CCOCC4)sc3nc2c1 | -2 | -22 | 9 | 67* | 29
Cc1c(CC(=O)N[C@@H](C)C(=O)O)c(=O)oc2cc3c(cc12)CCC(C)(C)O3 | -3 | -3 | -12 | -6 | -1
Cc1ccc(NC(=O)C2CCCN(c3ncccn3)C2)cc1F (stereo not given) | -3 | 3 | 8 | 60* | 23
COc1ccc(S(=O)(=O)CCC(=O)Nc2cc(C)ccc2OC)cc1 | -4 | 0 | 2 | -73 | -66*
O=C(NC(=S)Nc1cc([N+](=O)[O-])ccc1Cl)c1ccccc1 | -4 | 3 | -2 | 54* | 12
CCCCN=Cc1c(C)[nH]n(-c2ccccc2)c1=S | 1 | -57 | nt | -1 | -8
COc1cc(COCC(O)CN2CCN(CCN3C(=O)c4cccc5cccc(c45)C3=O)CC2)cc(OC)c1OC (stereo not given) | 0 | 0 | 14 | 115* | 88
SMILES | HSP90 inh | HIF activator | ARNT TACC3 PPI | HSF-1 act | HSF1 inhib
Cc1ccc2c(Cl)c(C(=O)NCC3CCCO3)sc2c1 (stereo not given) | 1 | 1 | 5 | 54* | 29
CCc1ccc(Nc2nnc(SCC(=O)Nc3cccc(S(=O)(=O)NC4=NCCCCC4)c3)s2)cc1 | 6 | 1 | -2 | 55* | 26
COc1ccc(NC(=O)CSc2c3c(nc4cc(Cl)ccc24)CCCC3)cc1OC | 3 | 7 | -5 | 128* | 74
COC(=O)c1sccc1NC(=O)Nc1ccc(F)cc1 | 3 | 0 | 0 | 70* | 28
COc1cccc(NC(=O)CN2C(=O)COc3ccc(S(=O)(=O)N4CCC(C)CC4)cc32)c1 | 0 | -1 | -4 | 86* | 53
O=c1[nH]c(COc2ccccc2)nc2ccccc12 | -1 | 2 | -13 | 27 | 11
COc1ccccc1C(=O)NCCCNC(=O)c1cnccn1 | -1 | 0 | 4 | -12 | -3
O=c1c2ccccc2nc(SCc2ccc([N+](=O)[O-])cc2)n1CCCO | 2 | -1 | -5 | -7 | -4
O=C(NN1C(=O)C2C(C1=O)C1C=CC2C12CC2)c1ccc(Cl)cc1 (stereo not given) | 3 | -1 | -9 | 65* | 24
COc1ccccc1CNC(=O)N1CCN(c2ccccc2)CC1 | 3 | 0 | -3 | -5 | -4
Cc1ccc(S(=O)(=O)/N=C(/NNC(=O)c2cccc(Cl)c2)c2ccccc2)cc1 | 3 | 2 | 4 | 43 | 16
O=C(C[C@@H]1CC[C@H](NC(=O)c2cccnc2)[C@H](CO)O1)NCc1ccncn1 | nt | nt | -11 | nt | nt
COc1ccc(C(=O)CSc2nnc(-c3cnccn3)n2Cc2ccco2)cc1 | 2 | -1 | 1 | -5 | -5
O=C(Cn1cnc2ccccc21)c1ccccc1 | -1 | -8 | -3 | -8 | -1
O=C(N[C@H]1CC[C@H](CC(=O)N2CCCCC2)O[C@@H]1CO)c1ccc2c(c1)OCO2 | nt | nt | 2 | nt | nt
COC(=O)[C@@H](Cc1c[nH]c2ccccc12)NC(=O)c1ccc2c(c1)OCO2 | 10 | 0 | -1 | 70* | 30
COc1cc(-c2nc3ccccc3s2)ccc1O | 3 | 3 | 5 | 27 | 21
O=c1cc[nH]c2c1ccc1c(=O)cc[nH]c12 | 1 | 0 | 74* | -11 | 2
CCCC(=O)NC(c1ccc2c(c1)OCO2)c1cc(Cl)c2cccnc2c1O (stereo not given) | -1 | 12* | -5 | -36 | -40
O=c1cc(O)n(C2CCCCCC2)c(=O)[nH]1 | 6 | 1 | + | 5 | -5
COc1cc(Cl)cc(/C=C/c2ccc3ccccc3n2)c1OC(C)=O | -4 | 3 | -29 | 183* | 158
CN(C(=O)/C=C/c1ccc(F)cc1)C1CCCCC1 | nt | 2 | nt | 61* | 46
Cc1ccc(/C=C/C(=O)Nc2ccccc2C(N)=O)cc1 | 2 | 0 | -6 | 59* | 18
Cc1ccc(OCC(=O)Nc2ccc(S(=O)(=O)Nc3onc(C)c3C)cc2)cc1 | -2 | 0 | -21 | 10 | -7
O=C(Cn1ncc(Cl)c(Cl)c1=O)Nc1ccc2c(c1)OCO2 | nt | nt | -7 | nt | nt
C(=C\c1ccccc1)/CSc1nc2ncccc2[nH]1 | -1 | 1 | -7 | 72* | 43
Cc1cccc(Nc2nnc(SCC(=O)Nc3cccc(S(=O)(=O)N4CCCCC4)c3)s2)c1 | -3 | 1 | -6 | 58* | 16
O=C1OC(Nc2ncccn2)c2ccccc21 (stereo not given) | 1 | 0 | -12 | -10 | 5
